Data published in PubChem BioAssay (EPA / NIEHS).
Inconclusive results are not listed. Activity calls are given as the source filed them. How the source made its calls, unless noted: active means hit-call score of the fitted dose curve at least 0.9, where 1 is the maximum; inactive means score below 0.9.

Tests used:
[1] = ACEA_ER_80hr: ACEA Biosciences xCELLigence Real-Time Cell Analysis on Estrogen Receptor Agonism for Proliferation (AID 2282667; active means hit-call score of the fitted dose curve at least 0.9, where 1 is the maximum); details: T47D proliferation, impedance (xCELLigence), 80 h
Procedure, shortened: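 Estrogen-driven proliferation is captured as electrode impedance in T47D cells 80 h after compound addition. Test articles ran at 8 concentrations, 1:4 dilutions from 100 uM final, in two replicate plates.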

[2] = ATG_CRE_CIS: Attagene CIS-FACTORIAL HepG2 Assay for human cAMP Responsive Element (CRE) binding protein 3 (AID 2282926); details: HepG2 CRE cis-reporter, Attagene multiplexed mRNA; actives raise or lower the signal
Procedure, shortened: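 Transfected HepG2 were treated for 24 hours, then RNA was extracted and reporter cDNA amplified with sequence-specific primers. Labelled fragments were separated by capillary electrophoresis, and the CRE signal was fitted bidirectionally with DMSO as baseline.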

[3] = target: CCAAT/enhancer-binding protein beta (Homo sapiens) (UniProt P17676); assay: ATG_C_EBP_CIS: Attagene CIS-FACTORIAL HepG2 Assay for human CCAAT/Enhancer Binding Protein (C/EBP) beta (AID 2282927); details: HepG2 Attagene cis-factorial transcription factor reporter; actives raise or lower the signal
Procedure, shortened: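 RT-PCR/capillary electrophoresis fluorescence of reporter mRNA, 24 h post-dose, in HepG2 cells carrying transfected cis-promoter reporter units. Bidirectional curve fitting against DMSO baseline captures gain or loss of signal.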

[4] = ATG_CMV_CIS: Attagene CIS-FACTORIAL HepG2 Assay for human CMV (Internal Marker) (AID 2282928); details: HepG2 CMV promoter reporter, transcription factor profiling; actives raise or lower the signal;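 further: endpoint acts as a background internal control marker rather than a target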
Procedure, shortened: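 After transient transfection of HepG2 with reporter transcription units driven by cis-regulatory promoters, cells receive test chemical for 24 h. Labeled reporter amplicons, digested with HpaI, are sized and quantified by capillary electrophoresis against DMSO.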

[5] = ATG_DR4_LXR_CIS: Attagene CIS-FACTORIAL HepG2 Assay for human Liver X Receptor (LXR), DR4 submotif (AID 2282929); details: HepG2 Attagene DR4 cis-reporter, mRNA transcription; actives raise or lower the signal
Procedure, shortened: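 HepG2 cells transiently transfected with cis-promoter-driven multiplexed reporter units (DR4 element) were dosed for 24 h. Reporter mRNA was quantified by RT-PCR, fluorescent primer extension, HpaI digestion and capillary electrophoresis; bidirectional fitting versus DMSO baseline.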

[6] = target: Aryl hydrocarbon receptor (Homo sapiens) (UniProt P35869); assay: ATG_Ahr_CIS: Attagene CIS-FACTORIAL HepG2 Assay for human Aryl Hydrocarbon Receptor (Ahr) (AID 2282930); details: HepG2 AhR cis-factorial reporter transcription; actives raise or lower the signal
Procedure, shortened: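 HepG2 cells transiently transfected with cis-element-driven multiplexed reporter transcription units; endogenous transcription factor activity measured as reporter mRNA 24 h after dosing. RT-PCR, 6-FAM labelling, HpaI digestion, capillary electrophoresis; bidirectional fitting versus DMSO baseline.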

[7] = ATG_AP_1_CIS: Attagene CIS-FACTORIAL HepG2 Assay for human Activator Protein 1 (AP-1) (AID 2282931); details: HepG2 Attagene cis-factorial AP-1 reporter mRNA; actives raise or lower the signal
Procedure, shortened: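 HepG2 cells transiently transfected with cis-element-driven multiplex reporter units; 24 h compound exposure. Reporter mRNA quantified by RT-PCR, FAM-labelled fragments resolved by capillary electrophoresis; bidirectional fit versus DMSO baseline.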

[8] = ATG_AP_2_CIS: Attagene CIS-FACTORIAL HepG2 Assay for human Activator Protein 2 (AP-2) (AID 2282932); details: HepG2 AP-2 cis-reporter, Attagene transcription factor profiling; actives raise or lower the signal
Procedure, shortened: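 HepG2 cells were transiently transfected with multiple cis-promoter reporter transcription units and dosed for 24 h. Reporter mRNA was measured by RT-PCR with capillary electrophoresis fluorescence; bidirectional fits relative to DMSO baseline.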

[9] = target: Transcription factor E2F1 (Homo sapiens) (UniProt Q01094); assay: ATG_E2F_CIS: Attagene CIS-FACTORIAL HepG2 Assay for human E2F Transcription Factor 1 (AID 2282935); details: HepG2 Attagene cis-reporter, E2F reporter RNA transcripts; actives raise or lower the signal
Procedure, shortened: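 HepG2 cells transiently transfected with multiplexed cis-element reporter units, dosed for 24 h. Reporter mRNA measured by RT-PCR, 6-FAM primer-extension labeling, HpaI digestion and capillary electrophoresis; bidirectional fit versus DMSO baseline.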

[10] = ATG_E_Box_CIS: Attagene CIS-FACTORIAL HepG2 Assay for human Enhancer Box (E-box) (AID 2282936); details: HepG2 E-box cis-reporter transcription, actives raise or lower the signal
Procedure, shortened: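 HepG2 cells transiently transfected with multiplexed cis-element reporter units sensing endogenous transcription factor activity; 24 h compound exposure. Reporter mRNA measured by RT-PCR, 6-FAM primer extension, HpaI digestion and capillary electrophoresis; bidirectional fit versus DMSO.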

[11] = ATG_M_61_CIS: Attagene CIS-FACTORIAL HepG2 Assay for M61 Transcription Factor (Internal Marker) (AID 2282937); details: HepG2 Attagene CIS-FACTORIAL M61 internal marker reporter; actives raise or lower the signal
Procedure, shortened: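 HepG2 cells transiently transfected with cis-element-driven multiple reporter transcription units, dosed for 24 h. Reporter mRNA measured by RT-PCR, 6-FAM primer-extension labelling, HpaI digestion and capillary electrophoresis; bidirectional fit versus DMSO baseline.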

[12] = ATG_EGR_CIS: Attagene CIS-FACTORIAL HepG2 Assay for human Early Growth Response 1 (EGR1) (AID 2282938); details: HepG2 Attagene CIS-FACTORIAL EGR reporter mRNA; actives raise or lower the signal
Procedure, shortened: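 HepG2 cells transiently transfected with cis-promoter-driven multiplexed reporter transcription units; reporter mRNA measured 24 h after compound dosing by RT-PCR, 6-FAM primer extension, HpaI digestion and capillary electrophoresis. Bidirectional fit versus DMSO baseline.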

[13] = ATG_M_19_CIS: Attagene CIS-FACTORIAL HepG2 Assay for M19 Transcription Factor (Internal Marker) (AID 2282939); details: HepG2 Attagene CIS-FACTORIAL M19 internal marker reporter; actives raise or lower the signal
Procedure, shortened: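 In this multiplexed cell assay, transiently transfected HepG2 reporter units report endogenous transcription-factor activity; after 24 hours of treatment, labelled reporter cDNA fragments are quantified by capillary electrophoresis and fitted bidirectionally against DMSO.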

[14] = ATG_ERE_CIS: Attagene CIS-FACTORIAL HepG2 Assay for Estrogen Response Element (ERE) (AID 2282940); details: HepG2 ERE cis-reporter, Attagene RNA transcript; actives raise or lower the signal
Procedure, shortened: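 Measuring endogenous transcription factor output, the assay doses transfected HepG2 cells for 24 hours and quantifies reporter transcripts by fluorescent RT-PCR and capillary electrophoresis, with DMSO as baseline.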

[15] = ATG_Ets_CIS: Attagene CIS-FACTORIAL HepG2 Assay for human Erythroblast Transformation Specific (ETS) (AID 2282941); details: HepG2 ETS cis-reporter transcription, actives raise or lower the signal
Procedure, shortened: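 Human HepG2 hepatoma cells were transiently transfected with promoter-driven reporter constructs and treated for 24 hours. Reporter transcripts were quantified by RT-PCR with fluorescent primer extension; bidirectional curve fitting used DMSO as reference.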

[16] = target: Hepatocyte nuclear factor 3-beta (Homo sapiens) (UniProt Q9Y261); assay: ATG_FoxA2_CIS: Attagene CIS-FACTORIAL HepG2 Assay for human Forkhead box A2 (FOXA2) (AID 2282942); details: HepG2 cis-reporter transcription factor activity, 24 h; actives raise or lower the signal
Procedure, shortened: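 HepG2 cells transiently transfected with multiple cis-regulated reporter transcription units, dosed for 24 h. Reporter mRNA measured by RT-PCR, 6-FAM labelling, HpaI digestion and capillary electrophoresis; bidirectional fitting against DMSO baseline.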

[17] = ATG_FoxO_CIS: Attagene CIS-FACTORIAL HepG2 Assay for human Forkhead box O (FoxO) (AID 2282943); details: HepG2 Attagene cis-reporter, FoxO element, mRNA; actives raise or lower the signal
Procedure, shortened: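 HepG2 cells transiently transfected with cis-promoter-driven multiple reporter transcription units; 24 h after chemical dosing, reporter mRNA quantified by RT-PCR, fluorescent primer extension, HpaI digestion and capillary electrophoresis. Bidirectional fitting versus DMSO baseline.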

[18] = ATG_GATA_CIS: Attagene CIS-FACTORIAL HepG2 Assay for human GATA Binding Protein (AID 2282944); details: HepG2 GATA cis-element reporter, Attagene multiplex mRNA; actives raise or lower the signal
Procedure, shortened: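 Measures endogenous transcription factor-driven reporter mRNA in HepG2 cells transiently carrying cis-regulated constructs. 24 h dosing; RNA via oligo(dT) reverse transcription, PCR, HpaI digestion, capillary electrophoresis; fitted relative to DMSO.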

[19] = ATG_BRE_CIS: Attagene CIS-FACTORIAL HepG2 Assay for human Bone Morphogenetic Protein (BMP) Response Element (BRE) (AID 2282933); details: HepG2 BMP response element reporter, Attagene transcription factor profiling; actives raise or lower the signal
Procedure, shortened: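 After a 24 h chemical treatment, transiently transfected HepG2 cells were lysed for RNA; reporter transcripts were quantified by fluorescent RT-PCR and capillary electrophoresis, normalised to DMSO.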

[20] = target: Retinoic acid receptor alpha (Homo sapiens) (UniProt P10276); assay: ATG_DR5_RAR_CIS: Attagene CIS-FACTORIAL HepG2 Assay for human Retinoic Acid Receptor Alpha (RARE), DR5 submotif (AID 2282934); details: HepG2 Attagene cis-factorial RARE DR5 reporter, mRNA; actives raise or lower the signal;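 on AC50: reporter responds to endogenous RAR alpha beta and gamma in HepG2 not RARA alone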
Procedure, shortened: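 HepG2 cells transiently transfected with multiplexed reporter units under cis (DR5 RARE) promoters, so endogenous transcription factor activity is measured. After 24 h compound exposure, reporter mRNA is quantified by RT-PCR with fluorescent labelling and capillary electrophoresis; bidirectional fitting versus DMSO.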

Measured: AC50

Hepatocyte nuclear factor 3-beta (Homo sapiens), sequence (Q9Y261 whole entry, looked up): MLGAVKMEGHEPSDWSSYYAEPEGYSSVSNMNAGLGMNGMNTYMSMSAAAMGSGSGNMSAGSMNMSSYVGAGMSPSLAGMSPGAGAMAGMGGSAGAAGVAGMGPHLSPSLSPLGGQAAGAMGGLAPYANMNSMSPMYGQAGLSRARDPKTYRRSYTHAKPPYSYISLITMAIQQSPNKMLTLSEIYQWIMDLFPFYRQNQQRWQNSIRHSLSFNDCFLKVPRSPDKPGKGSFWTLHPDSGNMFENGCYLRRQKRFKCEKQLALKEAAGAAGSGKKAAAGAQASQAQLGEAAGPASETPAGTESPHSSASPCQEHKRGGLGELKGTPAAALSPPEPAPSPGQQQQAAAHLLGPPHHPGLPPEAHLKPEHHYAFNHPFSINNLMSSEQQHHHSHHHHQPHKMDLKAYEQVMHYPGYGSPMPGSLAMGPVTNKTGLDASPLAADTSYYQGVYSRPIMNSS
Transcription factor E2F1 (Homo sapiens), sequence (Q01094 whole entry, looked up): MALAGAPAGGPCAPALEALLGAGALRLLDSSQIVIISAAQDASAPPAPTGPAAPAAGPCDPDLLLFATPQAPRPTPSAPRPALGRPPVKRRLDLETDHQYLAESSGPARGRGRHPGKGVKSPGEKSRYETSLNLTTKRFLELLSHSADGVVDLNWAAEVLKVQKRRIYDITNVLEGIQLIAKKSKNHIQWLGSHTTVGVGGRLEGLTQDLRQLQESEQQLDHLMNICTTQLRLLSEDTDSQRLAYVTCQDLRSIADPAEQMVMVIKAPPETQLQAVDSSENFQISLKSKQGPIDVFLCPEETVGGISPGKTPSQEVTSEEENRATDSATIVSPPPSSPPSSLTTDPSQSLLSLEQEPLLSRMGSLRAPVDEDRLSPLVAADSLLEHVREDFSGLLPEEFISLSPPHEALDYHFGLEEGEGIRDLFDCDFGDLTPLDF
CCAAT/enhancer-binding protein beta (Homo sapiens), sequence (P17676 whole entry, looked up): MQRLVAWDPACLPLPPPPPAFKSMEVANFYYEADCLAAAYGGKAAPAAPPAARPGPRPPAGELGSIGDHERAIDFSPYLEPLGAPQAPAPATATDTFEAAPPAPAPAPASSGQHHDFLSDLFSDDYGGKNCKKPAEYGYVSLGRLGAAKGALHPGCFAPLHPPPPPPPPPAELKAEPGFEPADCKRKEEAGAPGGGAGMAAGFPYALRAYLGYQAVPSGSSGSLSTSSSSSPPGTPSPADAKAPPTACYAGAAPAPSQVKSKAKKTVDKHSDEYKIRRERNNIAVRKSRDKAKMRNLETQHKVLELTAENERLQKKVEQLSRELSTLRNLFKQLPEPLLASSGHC
Retinoic acid receptor alpha (Homo sapiens), sequence (P10276 whole entry, looked up): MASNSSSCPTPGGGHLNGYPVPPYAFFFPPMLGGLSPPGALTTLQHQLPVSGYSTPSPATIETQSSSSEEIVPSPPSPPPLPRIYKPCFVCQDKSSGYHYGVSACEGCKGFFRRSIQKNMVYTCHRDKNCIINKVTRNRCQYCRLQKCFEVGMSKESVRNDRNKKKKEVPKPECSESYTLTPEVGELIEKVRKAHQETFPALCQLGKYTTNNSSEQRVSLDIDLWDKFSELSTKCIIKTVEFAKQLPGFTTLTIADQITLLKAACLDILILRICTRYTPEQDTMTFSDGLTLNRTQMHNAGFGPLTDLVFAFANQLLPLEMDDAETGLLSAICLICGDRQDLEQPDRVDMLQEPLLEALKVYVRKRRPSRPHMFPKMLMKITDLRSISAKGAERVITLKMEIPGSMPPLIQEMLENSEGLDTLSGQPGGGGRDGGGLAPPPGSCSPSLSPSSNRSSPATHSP
Aryl hydrocarbon receptor (Homo sapiens), sequence (P35869 whole entry, looked up): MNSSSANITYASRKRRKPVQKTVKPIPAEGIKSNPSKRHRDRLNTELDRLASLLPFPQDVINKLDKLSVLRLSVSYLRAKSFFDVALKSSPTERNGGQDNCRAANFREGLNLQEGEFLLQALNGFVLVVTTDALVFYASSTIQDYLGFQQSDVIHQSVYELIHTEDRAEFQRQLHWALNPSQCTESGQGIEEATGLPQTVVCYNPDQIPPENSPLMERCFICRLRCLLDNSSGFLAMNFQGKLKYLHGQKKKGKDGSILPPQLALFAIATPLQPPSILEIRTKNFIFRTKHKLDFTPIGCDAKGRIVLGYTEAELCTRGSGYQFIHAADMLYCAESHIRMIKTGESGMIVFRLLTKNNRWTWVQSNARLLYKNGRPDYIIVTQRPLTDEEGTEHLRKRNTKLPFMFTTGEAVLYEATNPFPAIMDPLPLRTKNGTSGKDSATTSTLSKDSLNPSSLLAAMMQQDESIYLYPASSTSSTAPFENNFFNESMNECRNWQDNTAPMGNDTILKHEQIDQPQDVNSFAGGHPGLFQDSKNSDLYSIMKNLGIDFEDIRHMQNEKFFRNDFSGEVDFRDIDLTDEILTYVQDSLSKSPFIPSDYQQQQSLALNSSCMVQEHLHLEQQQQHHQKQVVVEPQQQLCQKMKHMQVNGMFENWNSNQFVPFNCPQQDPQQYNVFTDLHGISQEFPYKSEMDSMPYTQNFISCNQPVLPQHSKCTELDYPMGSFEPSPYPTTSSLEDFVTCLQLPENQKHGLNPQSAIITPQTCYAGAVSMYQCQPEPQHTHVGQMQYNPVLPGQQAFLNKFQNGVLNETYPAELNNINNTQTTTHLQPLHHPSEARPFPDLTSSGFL

Cc1cc(O)c(C(C)(C)C)cc1C(C)(C)C
active: [4] 9.14 µM | [7] 11.1 µM | [10] 13.9 µM
not listed: [19] | [20]
inactive: all other assays above

Cc1ccc([N+](=O)[O-])c(C)c1
active: [1] 22.4 µM
not listed: [8] | [16]
inactive: all other assays above

O=C1c2ccccc2C(=O)c2c(Cl)cccc21
not listed: [16] | [19]
inactive: all other assays above

CCCCC(CC)COC(=O)c1ccc(N(C)C)cc1 (stereo not given)
active: [4] 53.9 µM | [5] 64.7 µM | [7] 61.7 µM | [19] 46.7 µM | [14] 9.36 µM
not listed: [16] | [20]
inactive: all other assays above

O=S(=O)(O)c1ccc(Cl)cc1
not listed: [12] | [20]
inactive: all other assays above

CCCCCCCC/C=C\CCCCCCCC(=O)OCC(O)CO (stereo not given)
active: [7] 100 µM | [20] 20.5 µM
not listed: [8] | [12]
inactive: all other assays above

Cc1cnccn1
active: [6] 96.5 nM
not listed: [19] | [20]
inactive: all other assays above

OCC(F)(F)C(F)(F)C(F)(F)CO
not listed: [8]
inactive: all other assays above
